In PubChem BioAssay (NCI):
This is part of a sample that, as a whole, favours compounds with a hit. Of some 79,000 tested, about 15% had one in any assay. Values without a mark were called inactive. Activity calls are given as the source filed them. Cut-off read from the data, not from the text of the source: active = growth inhibition above about 70%; inactive = the rest.

Columns and labels:
[1] = NCI Yeast Anticancer Drug Screen. Data for the wt1 strain (AID 149);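 note: 0% = growth of vehicle-treated wt1 cultures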; conditions: S. cerevisiae wt1 strain (SPY 50644) growth inhibition, active compounds read high
Outline: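 The wt1 strain was treated with compounds, and growth was compared with vehicle-treated cultures to give inhibition.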

[2] = NCI Yeast Anticancer Drug Screen. Data for the rad50EPP+ strain (AID 151);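 note: 0% = growth of vehicle-treated control cultures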; conditions: S. cerevisiae rad50 mutant strain, active compounds read high
Outline: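 One strain with a rad50 alteration (rad50EPP+) was compound-treated, its growth then compared to that of vehicle controls.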

[3] = NCI Yeast Anticancer Drug Screen. Data for the mgt1 strain (AID 153); conditions: S. cerevisiae mgt1 mutant growth inhibition, active compounds read high
Outline: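 After exposure of the mgt1 yeast mutant to compound, growth was measured and reported as inhibition compared with vehicle controls.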

[4] = NCI Yeast Anticancer Drug Screen. Data for the rad50 strain (AID 155);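 note: 0% = growth of vehicle-only cultures of the same strain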; conditions: S. cerevisiae rad50 strain growth inhibition, active compounds read high
Outline: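 Cells are treated with compound, grown, and their growth is then scored against vehicle-only cultures of the same repair-deficient yeast strain.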

[5] = NCI Yeast Anticancer Drug Screen. Data for the mec2-1 strain (AID 157); conditions: S. cerevisiae mec2-1 strain, active compounds read high
Outline: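 Test agents were screened against the mec2-1 yeast strain, with defined DNA repair or cell cycle alteration. Growth was scored as inhibition against vehicle-only controls.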

[6] = NCI Yeast Anticancer Drug Screen. Data for the rad14 strain (AID 159);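 note: 0% = growth of vehicle-treated control cultures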; conditions: S. cerevisiae rad14 strain growth inhibition, active compounds read high
Outline: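 Readout: yeast growth inhibition, referenced to vehicle-only cultures. Strain bears a defined alteration in DNA damage repair.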

[7] = NCI Yeast Anticancer Drug Screen. Data for the sgs1 mgt1 strain (AID 161);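 note: 0% = growth of cultures given vehicle only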; conditions: S. cerevisiae sgs1 mgt1 strain, active compounds read high
Outline: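 Mutant yeast exposed to compound; growth scored against vehicle-only wells.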

[8] = NCI Yeast Anticancer Drug Screen. Data for the CLN2oe strain (AID 163);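 note: 0% = growth of vehicle-only control cultures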; conditions: S. cerevisiae CLN2oe strain, active compounds read high
Outline: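 Here, growth inhibition in a cell-cycle-altered yeast strain after compound exposure was quantified against vehicle control growth.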

[9] = NCI Yeast Anticancer Drug Screen. Data for the cln2 rad14 strain (AID 165);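 note: 0% = growth equal to vehicle treated cultures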; conditions: S. cerevisiae cln2 rad14 strain, active compounds read high
Outline: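 Growth of compound-exposed yeast (cln2 rad14 genotype) measured and expressed as inhibition relative to vehicle.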

[10] = NCI Yeast Anticancer Drug Screen. Data for the bub3 strain (AID 167); conditions: S. cerevisiae bub3 mutant strain, active compounds read high
Outline: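 Part of a panel of yeast mutants defective in DNA damage repair or cell cycle regulation. Each strain is grown with compound, and inhibition is calculated relative to solvent-treated cultures.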

[11] = NCI Yeast Anticancer Drug Screen. Data for the wt2 strain (AID 169);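 note: 0% = growth of vehicle-treated yeast cultures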; conditions: S. cerevisiae wt2 strain growth inhibition, active compounds read high
Outline: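 Genetically defined yeast strains from a DNA-repair/cell-cycle panel were used. Compound-exposed yeast growth was measured, and the inhibition was calculated relative to vehicle treatment.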

[12] = NCI Yeast Anticancer Drug Screen. Data for the mlh1 strain (AID 171);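 note: 0% = growth of vehicle-treated control cultures of the same strain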; conditions: S. cerevisiae mlh1 strain growth inhibition, active compounds read high
Outline: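 Here the genetically defined yeast mutant is grown with each compound, and the extent to which its growth falls below that of vehicle-exposed cells is reported.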

[13] = NCI Yeast Anticancer Drug Screen. Data for the sgs1 strain (AID 173);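 note: 0% = growth of vehicle-only control cultures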; conditions: S. cerevisiae sgs1 mutant, active compounds read high
Outline: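 Relative growth inhibition, referenced to vehicle, was determined in a yeast strain with a defined alteration affecting DNA damage repair or cell cycle control after compound exposure.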

[14] = NCI Yeast Anticancer Drug Screen. Data for the mlh1 rad18 strain (AID 175); conditions: S. cerevisiae mlh1 rad18 strain growth inhibition, active compounds read high
Outline: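 In this whole-cell yeast screen, a strain with altered DNA damage repair is challenged with compound, and its growth is measured against matched vehicle-treated controls.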

[15] = NCI Yeast Anticancer Drug Screen. Data for the rad18 strain (AID 177); conditions: S. cerevisiae rad18 mutant growth inhibition, active compounds read high
Outline: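 Screen uses a yeast strain with a defined lesion in DNA damage repair; compound effect is read as loss of growth compared to untreated vehicle cultures.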

[16] = at 5.0 µM (retest, dose inferred, filed as 0.5)
[17] = at 50.0 µM (retest, dose inferred, filed as 5.0)

O=C(O)[C@H]1[C@@H](C2CCCCC2)O[C@@H](C2CCCCC2)O[C@H]1C(F)(F)F
growth inhibition ([1]; at 1.2 µM): -3%
growth inhibition ([1]; at 3.7 µM): 0%
growth inhibition ([1]; at 11.0 µM): 0%
growth inhibition ([1]; at 33.0 µM): 0%
growth inhibition ([1]; at 100.0 µM): 1%
growth inhibition ([2]; at 1.2 µM): -4%
growth inhibition ([2]; at 3.7 µM): -1%
growth inhibition ([2]; at 11.0 µM): 2%
growth inhibition ([2]; at 33.0 µM): -2%
growth inhibition ([2]; at 100.0 µM): -3%
growth inhibition ([3]; at 1.2 µM): 0%
growth inhibition ([3]; at 3.7 µM): -4%
growth inhibition ([3]; at 11.0 µM): 10%
growth inhibition ([3]; at 33.0 µM): -17%
growth inhibition ([3]; at 100.0 µM): 0%
growth inhibition ([4]; at 1.2 µM): -4%
growth inhibition ([4]; at 3.7 µM): -5%
growth inhibition [4, 16]: -46%
growth inhibition ([4]; at 11.0 µM): -19%
growth inhibition ([4]; at 33.0 µM): -4%
growth inhibition [4, 17]: 61%
growth inhibition ([4]; at 50.0 µM): 88.1% (active)
growth inhibition ([4]; at 100.0 µM): -2%
growth inhibition ([5]; at 1.2 µM): 2%
growth inhibition ([5]; at 3.7 µM): -2%
growth inhibition [5, 16]: -19%
growth inhibition ([5]; at 11.0 µM): 1%
growth inhibition ([5]; at 33.0 µM): -4%
growth inhibition [5, 17]: 16%
growth inhibition ([5]; at 50.0 µM): 91.8% (active)
growth inhibition ([5]; at 100.0 µM): 5%
growth inhibition ([6]; at 1.2 µM): -1%
growth inhibition ([6]; at 3.7 µM): -1%
growth inhibition ([6]; at 11.0 µM): 0%
growth inhibition ([6]; at 33.0 µM): 0%
growth inhibition ([6]; at 100.0 µM): -1%
growth inhibition [7, 16]: -25%
growth inhibition [7, 17]: 12%
growth inhibition ([7]; at 50.0 µM): 85.5% (active)
growth inhibition ([8]; at 1.2 µM): -1%
growth inhibition ([8]; at 3.7 µM): -1%
growth inhibition ([8]; at 11.0 µM): -13%
growth inhibition ([8]; at 33.0 µM): -8%
growth inhibition ([8]; at 100.0 µM): 4%
growth inhibition [9, 16]: -11%
growth inhibition [9, 17]: -8%
growth inhibition ([9]; at 50.0 µM): 87.3% (active)
growth inhibition ([10]; at 1.2 µM): -4%
growth inhibition ([10]; at 3.7 µM): 2%
growth inhibition [10, 16]: -20%
growth inhibition ([10]; at 11.0 µM): 3%
growth inhibition ([10]; at 33.0 µM): -2%
growth inhibition [10, 17]: 5%
growth inhibition ([10]; at 50.0 µM): 87.8% (active)
growth inhibition ([10]; at 100.0 µM): -1%
growth inhibition ([11]; at 1.2 µM): -2%
growth inhibition ([11]; at 3.7 µM): -3%
growth inhibition ([11]; at 11.0 µM): -3%
growth inhibition ([11]; at 33.0 µM): -4%
growth inhibition ([11]; at 100.0 µM): -1%
growth inhibition ([12]; at 1.2 µM): -3%
growth inhibition ([12]; at 3.7 µM): -1%
growth inhibition ([12]; at 11.0 µM): -4%
growth inhibition ([12]; at 33.0 µM): -5%
growth inhibition ([12]; at 100.0 µM): 3%
growth inhibition ([13]; at 1.2 µM): -2%
growth inhibition ([13]; at 3.7 µM): 0%
growth inhibition ([13]; at 11.0 µM): 1%
growth inhibition ([13]; at 33.0 µM): 1%
growth inhibition ([13]; at 100.0 µM): 1%
growth inhibition [14, 16]: -3%
growth inhibition [14, 17]: 18%
growth inhibition ([14]; at 50.0 µM): 83.8% (active)
growth inhibition ([15]; at 1.2 µM): -6%
growth inhibition ([15]; at 3.7 µM): -4%
growth inhibition ([15]; at 11.0 µM): -8%
growth inhibition ([15]; at 33.0 µM): -6%
growth inhibition ([15]; at 100.0 µM): -2%
